15 molecules from publication PMC12136788 can be followed below.

First the molecules themselves.
T1: UNK ZnF1-6 (called full-length) (human, UniProt Q9C0B0 30-357)
T1 sequence: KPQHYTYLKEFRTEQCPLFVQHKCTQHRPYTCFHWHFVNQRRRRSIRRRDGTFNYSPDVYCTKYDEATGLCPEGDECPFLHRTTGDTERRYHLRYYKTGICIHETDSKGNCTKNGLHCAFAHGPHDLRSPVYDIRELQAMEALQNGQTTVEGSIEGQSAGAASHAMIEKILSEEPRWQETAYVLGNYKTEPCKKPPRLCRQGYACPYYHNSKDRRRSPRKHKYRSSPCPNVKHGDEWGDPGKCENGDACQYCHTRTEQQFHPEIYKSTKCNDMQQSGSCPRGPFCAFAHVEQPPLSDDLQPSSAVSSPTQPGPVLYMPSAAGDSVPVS

B1: chr2:27433287:27433389:+|CDS|ENSG00000115216|unk|FALSE|unique (ssRNA)
RNA: GGGAGUUCUACAGUCCGACGAUCUUCCAGCAUGUCGGAGGGGGAGUCCCAGACAGUACUUAGCAGUGGCUCAGACCCAAAGGUAGAAUCCUCAUCUUCAGCUCCUGGCCUGACAUCAGUGUCACCUCCUGUGACCUCCACAACCAACAGAGGAUUGAGCAUCA
B2: chr8:6811200:6812339:-|CDS|ENSG00000275591|control|control|control (ssRNA)
RNA: GGGAGUUCUACAGUCCGACGAUCAUGUAGAGGCUUCUGCCCCAGUGCAGGCUUCCCUGGAAGAACCCUCAGUAUCUCAGAGCUAGAGGAGCCGCUGGAGCCCAAAAGGGAGCUAAGUCACCAUGCAGCUGUUGGUGUGUGGGUCAACAGAGGAUUGAGCAUCA
B3: chr19:58083837:58084684:-|three_prime_utr|ENSG00000121413|control|control|control (ssRNA)
RNA: GGGAGUUCUACAGUCCGACGAUCGCUCGCAUCCGAGGGGAGCCGCCGGAUGUGGAAGAAGACUCGGCUUUCCUGCAGCCAUUUAGUGCCGCCCCAUGCUAGGUUAUUUGACAUUGUGCAGUGUAGAGUUGCCUUAAAGUGCGUCAACAGAGGAUUGAGCAUCA
B4: chr1:211748167:211748268:-|3pUTR|ENSG00000123684|msi1|FALSE|unique (ssRNA)
RNA: GGGAGUUCUACAGUCCGACGAUCGUACUGCAUCAGUGAGAUGAGUAGGGUUUUUGUUUGGGAUUGUAAGACUAUUAAGAUCCUAGUAAGUCAGUGGUAGUUUACUGUGAUGUGAGCAUUGUAGAUUCCCCCGUUGUCACUAAUCAACAGAGGAUUGAGCAUCA
B5: chr17:63354981:63355093:+|CDS|ENSG00000170921|unk|total|mutant (ssRNA)
RNA: GGGAGUUCUACAGUCCGACGAUCCAGUCAAGGGUCCUAUCUAUAUCUGAAACUUACAUUUGACCUCACCGAGAAAGGCUAUCCCGUGUUAAAGAGCUCCCGCUACAAAGCCGUUCCUGUUUCGCUCUCAGAGGUUUAUUUACUCAACAGAGGAUUGAGCAUCA
B6: chr11:72288215:72288316:-|3pUTR|ENSG00000162129|unk|FALSE|unique (ssRNA)
RNA: GGGAGUUCUACAGUCCGACGAUCACCCAGCUAAUUUUUUUUGUAUUUUUAGUAAAGACGGGGUUUCACCAUGUUUGCCAGGCUAGUCUCAAACUCCUGGUCUCAAGUGAUCCACCCACCUUGGCCUCCCAGAGUGCUGAGAUUCAACAGAGGAUUGAGCAUCA
B7: chr11:107429260:107429366:-|CDS|ENSG00000152404|unk|total|mutant (ssRNA)
RNA: GGGAGUUCUACAGUCCGACGAUCGAGGAAACCCACAUAUUCAGAUAAAGCACAAAAUUGUCAAGAAAGCCGAGAAUCAGACUCCGUAAAAUAUGGUAACAGUUCAAGGGACCGAUAUGCUACAACAGAUACUGCAAAAAACCGCAACAGAGGAUUGAGCAUCA
B8: chr7:115017934:115018035:+|3pUTR|ENSG00000135272|unk|FALSE|unique (ssRNA)
RNA: GGGAGUUCUACAGUCCGACGAUCUGAGAUGAAACGUAGUUUCUAGUUAUAUCAUUACUUAAAGGGCUUAAAAAGAAAAAACUUAGCAAACUUUUGAAUCUUUCUUUUAUUGCUAUUUACACAUACAUACACACAUACAAAACCCAACAGAGGAUUGAGCAUCA
B9: chr19:9526975:9527076:-|3pUTR|ENSG00000130818|unk|FALSE|unique (ssRNA)
RNA: GGGAGUUCUACAGUCCGACGAUCCCUCUCAGACCUUCCAUCAUUACUAUAUUUCACUUUUAUGCCUAUAAACACACACAAAUUAGCAUAUGUAAUCUAAUACAUUGUAGCUAUUUUUCAGAAGUUAUCAGAUCAAUUAAGUAUCAACAGAGGAUUGAGCAUCA
B10: chr11:69653362:69653473:+|3pUTR|ENSG00000110092|msi1_unk|FALSE|overlapping (ssRNA)
RNA: GGGAGUUCUACAGUCCGACGAUCACUGCCAUGUACUAGUUUUAGUUUUCUCUUAGAACAUUGUAUUACAGAUGCCUUUUUUGUAGUUUUUUUUUUUUUUAUGUGAUCAAUUUUGACUUAAUGUGAUUACUGCUCUAUUCCAAACAACAGAGGAUUGAGCAUCA
B11: chr10:92030471:92030572:+|3pUTR|ENSG00000095564|unk|FALSE|unique (ssRNA)
RNA: GGGAGUUCUACAGUCCGACGAUCUAUUUUUUUAUUAACUAUUUAUUUGCUAGUUCCAUAAACCAGCUCUUUAACAUAGCUUAUAGUAAUUGAUAUUUUCUUAGAAUAAGUACAGAGCAAUAUAUCAUUAAAGGGCUAUGAAGGCAACAGAGGAUUGAGCAUCA
B12: ENSG00000136451:be:win_3351|3pUTR|ENSG00000136451|bound_else_gene|NA|bound_elsewhere_windowed (ssRNA)
RNA: GGGAGUUCUACAGUCCGACGAUCGAAGGCAACACAUUCCUACACUUUUAAUGUAUAUGUUUGUUAUAAUGUCCAUGUAAACAUGCCCUAUGUUUGUGCCUUUUAAUUAGUUUGUCUCAAUAAACAAAAUGUAGAGAAAAAUAUCAACAGAGGAUUGAGCAUCA
B13: chr10:92030471:92030572:+|3pUTR|ENSG00000095564|unk|total|mutant (ssRNA)
RNA: B11 RNA with U50C, A51C, U76C, A77C, U83C, A84C, U101C, A102C
B14: chr17:44253117:44253371:-|CDS|ENSG00000004939|control|control|control (ssRNA)
RNA: GGGAGUUCUACAGUCCGACGAUCCAAACCUGAGCGCAAGAUGGUCAAGGGCUCCGGCUUCCACCUGGACCUGCUGCUGGUAGUAGGCAUGGGUGGGGUGGCCGCCCUCUUUGGGAUGCCCUGGCUCAGUGCCACCACCGUGCGCAACAGAGGAUUGAGCAUCA
B15: chr6:105096826:105097152:-|3pUTR|ENSG00000112276|msi1|FALSE|unique (ssRNA)
RNA: GGGAGUUCUACAGUCCGACGAUCACUUGCAACCUAGUUUUAAAAUACAUGAGGAUUUUAUGAAAGCUUUAUACAGACAUUUAUAGGAAACUCAUUCUUUGAUUUUAGGUGCCAUUUAAAUUGAUAACACUUACUUUAUAAAAACAACAGAGGAUUGAGCAUCA

Numbering of substitutions follows the chain as printed. Whole data set: some 5,800 sequences, median “enrichment r” near 0.68, cut for the highest 2% near 11. The sample as a whole holds a higher share of the highest values than the screen did.

In this test the target is T1, UNK ZnF1-6 (called full-length). In words: nsRBNS (natural sequence RNA bind-n-seq); RBNS binding buffer (assumed for nsRBNS): 25 mM Tris pH 7.5, 150 mM KCl, 3 mM MgCl2, 0.01% Triton X-100, 500 ug/ml BSA, 20 U/ml SUPERase-In, 4 C; UNK is unkempt and MSI1 is Musashi-1; names of the RNAs are library labels; protein concentration not given here; high values mean tight binding.
As to B1, the binding signal was 0.848 enrichment R. The molecule B2 came in with a binding signal of 0.868 enrichment R. Molecule B3 showed a binding signal of 0.832 enrichment R. B4 had a binding signal of 0.481 enrichment R. The molecule B5 displayed a binding signal of 0.664 enrichment R. With B6 the figure was 3.92 enrichment R; with B7, 0.603 enrichment R; with B8, 5.81 enrichment R.

The molecule B9 displayed a binding signal of 4.62 enrichment R. With B10, the binding signal was 80.9 enrichment R. The molecule B11 gave a binding signal of 34.3 enrichment R. With B12 the figure was 2.53 enrichment R; with B13, 5.92 enrichment R; with B14, 0.5 enrichment R. The figure for B15 is 1.57 enrichment R.
